According to PubChem BioAssay (NCATS):
Inconclusive results are not listed. The source made the active and inactive calls. The call rests on the fitted dose curve; in most records, active means well fitted activation curve with a large enough effect; inconclusive means small, poorly fitted or top-dose-only effect; inactive means no such curve, though single readings can be large or run the other way.

Test: qHTS for Activators of Parkin Expression: LOPAC Validation Assay (FLuc Reporter) (AID 720573)
Conditions: Cell line, PRKN promoter firefly luciferase reporter, vehicle wells = 0, positive control = 100%; series mostly up to 46.1 µM; activation: at the top concentration
From the text: Parkin is an E3 ubiquitin ligase localized in the cytosol of cells expressed in many tissues, including brain, skeletal muscle, heart and liver tissues. One hour after stress induction by mitochondrial uncouplers (which mimic mitochondria damage by decreasing the mitochondrial inner membrane electrochemical gradient that is used to produce ATP), Parkin translocates from the cytosol to mitochondria in many cultured cell types, including neurons and HeLa cells. Administration of other mitochondrial poisons, such as Paraquat and azide in cells lacking mitochondrial DNA (mtDNA), induces Parkin translocation to mitochondria. […] It was proposed that Parkin (together with Pink1) mediates a mitochondrial quality control pathway to maintain organelle population fidelity by removing damaged mitochondria. Understanding the normal physiologic role of Parkin (and Pink1) may uncover novel treatment strategies for sporadic Parkinson's disease patients with mutation in these genes.
A cell based qHTS in 1536 well format was developed assess modulation of Parkin expression using a neuronal cell line that stably expresses a stably expresses a luminescent coincidence reporter (FLuc and NLuc reporters) behind the Parkin promoter. The LOPAC library is used to validate the assay for quantitative high-throughput screening. The data herein reports the signal from the FLuc reporter. An increase in this signal = activation of Parkin expression. For this assay , a positive control normalized signal increase corresponding to a high quality qHTS curve class in both luminescent channels is the desired outcome for this assay.
NIH Chemical Genomics Center [NCGC]
NIH Molecular Libraries Probe Centers Network [MLPCN]
Assay Submitter (PI): Richard Youle, National Institute of Neurological Disorders and Strokes (NINDS), NIH
[1] Narendra, D., et al., Parkin is recruited selectively to impaired mitochondria and promotes their autophagy. J Cell Biol, 2008. 183(5): p. 795-803.
[2] Suen, D.F., et al., Parkin overexpression selects against a deleterious mtDNA mutation in heteroplasmic cybrid cells. Proc Natl Acad Sci U S A, 2010. […] 11835-40.
[3] Cheng K, Inglese J. A coincedence reporter-gene system for high-throughput screening. Nat Methods. 2012: 9(10);937
Five microliters (1,500 cells/well) of the Parkin coincidence reporter cells were seeded to 1536 well assay plates (Greiner Catalog # 789173-F) and incubated at 37 C, 5% CO2 for 24 hours. Compounds (23 nL) were pinned using the Kalypsys robotic system equipped with 1536 pin head adaptor in 7-point dose response. The assay plates were incubated for additional 24 hr at 37 C, 5% CO2 followed by a volume reduction in each well to 2 uL using an automated plate washer/aspirator. Following the volume reduction,2 uL of FLuc detection reagent and plates were incubated for 10 minutes at room temperature. The FLuc luminescence signal was obtained using the PerkinElmer ViewLux plate imager and then 2 uL of NanoLuc detection reagent was added to the plates. After another 10 minute incubation, NanoLuc signal was obtained using the PerkinElmer ViewLux plate imager as before. Data from each channel was normalized to DMSO (neutral control) and the positive control compounds (100%).

Compound	activation
Nc1cc(Cl)c(NC2=NCCN2)c(Cl)c1	-11.3% (inactive)
CNCCC=C1c2ccccc2CCc2ccccc21	-12.7% (inactive)
O=C(O)c1cc2cc(Cc3cccnc3)ccc2o1	9.42% (inactive)
CC(C)C[C@H]1C(=O)N2CCC[C@H]2[C@]2(O)O[C@](NC(=O)[C@@H]3C=C4c5cccc6[nH]c(Br)c(c56)C[C@H]4N(C)C3)(C(C)C)C(=O)N12	-9.12% (inactive)
Oc1ccc(O)cc1	-45.1% (inactive)
CC1(C)CCC(NC(=O)[C@@H](N)CCC(=O)O)CC1	1.48% (inactive)
CN1C2CCC1CC(OC(=O)c1c[nH]c3ccccc13)C2 (stereo not drawn)	-8.91% (inactive)
N[C@@H](Cc1cnc[nH]1)C(=O)O	-6.15% (inactive)
C[C@@H]1C(=O)NC2=Nc3cccc(Cl)c3CN21	11.5% (inactive)
COc1cc(NS(C)(=O)=O)ccc1Nc1c2ccccc2nc2ccccc12	-14.5% (inactive)
CC(CCc1ccccc1)NCC(O)c1ccc(O)c(C(N)=O)c1 (stereo not drawn)	-9.8% (inactive)
COc1cc2c(cc1O)CC[C@@H]1[C@@H]2CC[C@]2(C)[C@@H](O)CC[C@@H]12	-16.1% (inactive)
C[C@]12CC[C@@H]3c4ccc(O)cc4CC[C@H]3[C@@H]1CC[C@@H]2O	-12% (inactive)
CCC(NC(C)C)C(O)c1ccc(O)c(O)c1 (stereo not drawn)	-8.27% (inactive)
CCCC1O[C@@H]2C[C@H]3[C@@H]4CCC5=CC(=O)C=C[C@]5(C)[C@H]4[C@@H](O)C[C@]3(C)[C@]2(C(=O)CO)O1 (stereo partly drawn)	-1.63% (inactive)
C[N+]1(CCCCC[N+]2(C)CCCC2)CCCC1	6.64% (inactive)
O=C1CCC(c2ccc(-n3ccnc3)cc2)=NN1	0.727% (inactive)
COC(=O)[C@H]1[C@H]2C[C@H]3c4[nH]c5ccccc5c4CCN3C[C@H]2CC[C@@H]1O	-5.3% (inactive)
CC(C)COC(=O)OCN1C(=O)CN(CCN2CC(=O)N(COC(=O)OCC(C)C)C(=O)C2)CC1=O	0.249% (inactive)
CNCCC(Oc1ccccc1C)c1ccccc1 (stereo not drawn)	-10.2% (inactive)
N[C@H](CO)C(=O)O	8.23% (inactive)
C1CCc2nnnn2CC1	-6.95% (inactive)
CC(=O)O[C@H]1C[C@@H]2CC[C@@H]3[C@H](CC[C@@]4(C)[C@H]3C[C@H]([N+]3(C)CCCCC3)[C@@H]4OC(C)=O)[C@@]2(C)C[C@@H]1[N+]1(C)CCCCC1	8.05% (inactive)
